IL1B secr inh – qHTS for Inhibitors of Inflammasome Signaling: IL-1-beta AlphaLISA Primary Screen; THP-1 LPS/ATP IL-1B secretion, AlphaLISA, 16 h; stronger effect = lower value; activity change, % at 57.5 µM; 360,000 compounds, 4.7% hits; AID 743279, 2014; in the data active = activity change below about -50%; inconclusive = mostly about -30% to -49%
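Secreted IL-1B measured by AlphaLISA bead assay after 16 h compound exposure of THP-1 cells; compounds (final up to 57.5 uM) added 1 h before LPS (250 ng/mL) and ATP (1.25 mM) stimulation; lower signal means less secretion.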
DT40 TDP1 no CPT – qHTS for Inhibitors of human tyrosyl-DNA phosphodiesterase 1 (TDP1): qHTS in cells in absence of CPT; DT40 Tdp1-/- hTDP1 cells, no CPT, ATP luminescence, 48 h; Potency, µM (top dose mostly 46.2 µM), without a hit: top-dose activity change, negative = growth inhibition, usual class: inhibitors; 420,000 compounds, 15% hits; AID 686978, 2013; also: potency is read from the fitted curve at half-maximal effect; nearly all actives have a fitted effect of over 55% in size
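Cells were dispensed at 400 per well, compounds added by pin tool, plates incubated ≥48 hr at 37 °C, then CellTiter-Glo added for 30 min at room temperature before luminescence reading. Line: DT40 Tdp1-/- complemented with hTDP1; camptothecin omitted.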
HT1080 IDH1KD tx – qHTS for induction of synthetic lethality in tumor cells producing 2HG: qHTS for the HT-1080-IDH1KD cell line; 360,000 compounds, 2% hits; HT-1080 IDH1 knockdown viability, ATP luminescence, 48 h; Potency, µM (series often up to 46.1 µM), for inactives: at the highest dose activity, negative = toxicity, usual class: cytotoxic;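 also: potency is read from the fitted curve at half-maximal effect; 0% = DMSO wells and -100% = cell-free medium wells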
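CellTiter-Glo luminescence after 48 h compound exposure at 37 degrees C of IDH1-knockdown HT-1080 cells in 5% FBS RPMI. %Activity scaled between DMSO wells and cell-free media wells, with curves fitted and assigned curve classes.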
HT1080NT lethal – qHTS for induction of synthetic lethality in tumor cells producing 2HG: qHTS for the HT-1080-NT fibrosarcoma cell line. HT-1080-NT fibrosarcoma viability, CellTiter-Glo ATP luminescence, 48 h. Potency, µM (titrated, usually from 46.1 µM), for inactives: top-dose activity, negative = less viability, actives largely listed as cytotoxic. 360,000 compounds, 1.6% hits. AID 686970, 2013;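 also: NT is the 2HG producing partner of a matched IDH1 knockdown line; potency is read from the fitted curve at half-maximal effect; 0% = DMSO-treated cells and -100% = media-only wells without cells; nearly all actives have a fitted effect of over 55% in size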
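A 48-hour cytotoxicity screen used HT-1080-NT cells plated 2 hours before compound delivery. ATP-based CellTiter-Glo luminescence measured viability, normalized to DMSO and no-cell controls.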
TDP1 cell CPT – qHTS for Inhibitors of human tyrosyl-DNA phosphodiesterase 1 (TDP1): qHTS in cells in presence of CPT | chicken DT40 Tdp1-/-;hTDP1 cells + 20 nM CPT, ATP luminescence, 48 h | Potency, µM (highest dose often 46.2 µM), for inactives: at the top dose activity change, negative = growth inhibition, most hits filed as inhibitors | 420,000 compounds, 12% hits | AID 686979, 2013; also: potency is read from the fitted curve at half-maximal effect; nearly all actives have a fitted effect of over 55% in size
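Chicken DT40 Tdp1-/- cells stably complemented with human TDP1 were seeded at 400 cells/well in medium containing 20 nM camptothecin, exposed to pin-transferred compounds, and grown at 37 °C for at least 48 hr. Viability was read as ATP luminescence.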
Starred values were filed as active, the others as inactive; i = inactive; ? = inconclusive; / = no result shown; ! = not active in a repeat; [ ] = dose if it differs, or a comment. Rows were chosen to be rich in hits. Some 19% of all compounds tested hit in one or more screens of this group. Unless noted, calls follow the shape of the dose curve; as a rule, active = well fitted curve in the direction sought with a large enough effect; inconclusive = small, poorly fitted or top-dose-only effect, or another doubt; inactive = no such curve, though single readings can be large; an effect the other way counts as inactive or inconclusive. Unless noted, % is scaled to controls: 0 for no effect and ±100 for the full control effect.

SMILES | IL1B secr inh | DT40 TDP1 no CPT | HT1080 IDH1KD tx | HT1080NT lethal | TDP1 cell CPT
Cc1cc2c(cc1C)C(c1ccccc1Br)CC(=O)N2 (stereo unspecified) | 39 | ? | -9% | -5% | ?
Cc1ccc(NC(=O)c2nc[nH]c2C(=O)N[C@H](C)c2ccccc2)cc1 | ? | ? | -18% | -20% | 23µM*
Cc1ccc(NC(=O)c2nnn(-c3cccc(C(F)(F)F)c3)c2N)cc1 | -5 | -24% | 12% | 24% | 2%
CN(CCO)C(=O)c1cn(C2CCN(Cc3cccc4ccccc34)CC2)nn1 | / | -20% | / | / | -9%
CCN(CC)c1ccc(N=Cc2ccc(N(CC)CC)cc2O)cc1 | 29 | ? | 1% | -2% | ?
CCOC(=O)c1ccc2ncc(C(=O)OCC)c(NCCc3ccc(OC)c(OC)c3)c2c1 | / | 15µM* | / | / | 26µM*
Cc1ccc2cc(C(c3nnnn3CC3CCCO3)N3CCc4ccccc4C3)c(=O)[nH]c2c1 (stereo unspecified) | -22 | ? | 0% | 1% | -29%
COc1ccc(C)c2sc(=NC(=O)c3ccc(C(C)=O)cc3)n(C)c12 | -11 | ? | 2% | -7% | 15µM*
Cc1ccc(CNc2ncnc3cc(Cl)ccc23)o1 | -18 | 13µM* | -3% | -5% | 10µM*
CCOC(=O)c1cnc(SC)nc1Oc1cccc(NC(=O)c2ccc(Cl)cc2)c1 | 1 | 23µM* | 14% | 12% | ?
CCOC(=O)c1c(-c2ccc(OC)cc2)nc2nonc2c1N | 29 | 2.6µM* | 4% | -3% | ?
Cc1ccc(S(=O)(=O)c2nnn3c2nc(NC2CCCCCC2)c2sccc23)cc1C | / | 21µM* | / | / | 15µM*
CCc1ccc(C2C(C(=O)O)c3ccccc3C(=O)N2C)cc1 (stereo unspecified) | 17 | -3% | 16% | 8% | 5%
C/C(=N\NC(=O)CCC(=O)NCc1ccccc1)c1ccc([N+](=O)[O-])cc1 | 11 | 3% | 6% | 0% | -2%
Cc1cc(-c2ccc(S(=O)(=O)Nc3cccc(Cl)c3C)cc2)on1 | / | 6.5µM* | / | / | 6.5µM*
Oc1ccccc1-c1ccn[nH]1 | -3 | -17% | 8% | 16% | -20%
Cc1ccc(C(=O)Nc2ncccc2S(=O)(=O)c2ccccc2)cc1 | 11 | 17% | 14% | 8% | -3%
COC(=O)c1cnc(SCc2ccc([N+](=O)[O-])cc2)n1C | -28 | -28% | 3% | -2% | -18%
COc1cc(NC(=O)CSc2nc(-c3ccco3)cc(C(F)(F)F)n2)cc(OC)c1OC | / | 5.2µM* | / | / | 3.7µM*
Cc1ccccc1-n1c(=S)[nH]c2nc3c(cc2c1=O)CCCC3 | 58 | -4% | 13% | 1% | 39%
CCCc1nc2oc3cc(OC)ccc3c(=O)c2c(=O)n1Cc1ccco1 | -5 | ? | 8% | 7% | 0%
COc1ccccc1C1CC(=O)Nc2cc(C)c(C)cc21 (stereo unspecified) | 40 | 8.2µM* | 6.5µM* | ? | 6.5µM*
Cc1ccc(-c2nnc(Nc3ccc4c(c3)OCO4)c3ccccc23)cc1S(=O)(=O)NCCO | -9 | 16µM* | -14% | -6% | ?
O=C(C1CCCN(S(=O)(=O)c2cccc3cccnc23)C1)N1CCN(c2ccc(F)cc2)CC1 (stereo unspecified) | 7 | ? | -4% | -4% | 23µM*
O=C1CS/C(=N/N=C/c2cccs2)N1Cc1ccc(F)cc1 | 24 | ? | -15% | -13% | 18µM*
SMILES | IL1B secr inh | DT40 TDP1 no CPT | HT1080 IDH1KD tx | HT1080NT lethal | TDP1 cell CPT
OC(CNCc1ccccc1)Cn1ccc2ccccc21 (stereo unspecified) | -50* | -8% | 1% | -3% | -19%
Cc1nn(C)c2c1c(-c1ccccc1)cc(=O)n2Cc1ccccc1C#N | / | ? | / | / | 23µM*
Cc1ccc(N=C2C(=S)N(c3ccc(C)cc3)C(=N)N2/N=C/c2ccc(Cl)cc2)cc1 | ? | 26µM* | 9% | 0% | 26µM*
CCCN1CCC2(CC1)C(C#N)=C(N)Oc1c2sc2nc(C)cc(C)c12 | -3 | ? | -11% | -13% | ?
COc1ccc(OC)c(Nc2nc(NCCCN(C)C)nc(N)c2[N+](=O)[O-])c1 | -99* | 4.6µM* | 16µM* | -14% | 4.6µM*
CCOc1cc2[nH]c(=O)n(Cc3ccc(C(=O)N4CCN(c5cccc(Cl)c5)CC4)cc3)c(=O)c2cc1OCC | / | 2.6µM* | / | / | 3.7µM*
CCCCCCn1c(=O)n2n(c1=O)C[C@]1(OC(=O)Nc3cccs3)CN(S(=O)(=O)c3ccc(C)cc3)C[C@]1(O)C2 | -51* | 13µM* | -20% | -18% | 21µM*
O=C(Nc1cccc2ccccc12)c1ccc2sc([C@H]3C[C@H](O)[C@@H](CO)O3)nc2c1 | 5 | ? | -2% | -1% | ?
COc1ccc2c(c1OC)OCC(c1ccc(OC)c(OC)c1OC)C2 (stereo unspecified) | / | -9% | / | / | 6%
COc1ccccc1N1C(=O)CC(Sc2n[nH]c(-c3cccc(C)c3)n2)C1=O (stereo unspecified) | i | 2.1µM* | -26% | ? | 2.1µM*
COc1ccc(C(=O)COC(=O)C(CCSC)NC(=O)COc2ccccc2)c(OC)c1 (stereo unspecified) | 18 | -20% | 0% | 14% | -29%
COc1ccc(CC(=O)NCC(c2ccc(Cl)cc2)N2CCOCC2)cc1 (stereo unspecified) | / | -20% | / | / | -9%
CNC(=O)[C@H]1O[C@@H](n2cnc3c(NCc4cccc(I)c4)nc(Cl)nc32)[C@H](O)[C@@H]1O | -89* | 21µM*! | 7% | 23% | ?
O=C(NCC1CCCN1S(=O)(=O)c1cccs1)C(=O)Nc1ccc(F)cc1F (stereo unspecified) | 1 | ? | 0% | -3% | ?
O=C(Cc1cccc(NC(=O)C2CCN(C(=O)C3CCCCC3)CC2)c1)Nc1cccc(C(=O)N2CCCC2)c1 | -2 | ? | 5% | 3% | -21%
Cc1cccc(N2CCN(C(=O)CCNC(=O)Cn3ccc4ccccc4c3=O)CC2)c1C | 13 | 15µM* | 1% | 0% | ?
S=C(N=Nc1ccccc1)NNc1ccccc1 | -7 | ? | -9% | 6% | 3.7µM*
CC(C)C[C@H]1CN(CCCC[C@H]2CNC(=O)C(=O)N2Cc2ccccc2)C(=O)C(=O)N1Cc1ccccc1 | -4 | -12% | 13% | 17% | -9%
O=C1CCCCCC(=O)[C@H](O)C[C@H](c2ccccc2)O1 | 47 | -10% | 9% | 9% | 3%
